In the library only some 17% were active in any assay of this set; here they are far more common.
ClpP mod = qHTS Assay for Activators of ClpP. ATP-dependent Clp protease proteolytic subunit (Bacillus subtilis (strain 168)), P80244. 340,000 tested, 1.9% active. Potency, µM (doses to about 57.5 µM), without a hit: top-dose activity change, negative = active. purified B. subtilis ClpP, FRET peptide cleavage, 20 min. AID 651965, 2013; active = well fitted falling curve with a large enough effect; inconclusive = small, poorly fitted or top-dose-only effect; inactive = no such curve, though single readings can be large or run the other way; also: the source files actives as falling curves though it sought activators and does not explain the sign; nearly all actives have a fitted effect of over 65% in size
Target sequence (P80244 whole entry, looked up): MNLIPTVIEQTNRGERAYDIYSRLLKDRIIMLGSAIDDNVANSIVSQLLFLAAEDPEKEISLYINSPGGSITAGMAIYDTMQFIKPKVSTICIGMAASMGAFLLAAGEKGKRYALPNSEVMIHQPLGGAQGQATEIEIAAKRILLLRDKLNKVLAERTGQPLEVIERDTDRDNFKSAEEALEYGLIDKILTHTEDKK
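Buffer: 100 mM Tris/HCl pH8, 100 mM KCl, 0.05% low protease BSA, 2.5% glycerol, 0.01% Tween-20. ClpP 10 microg/mL final; 20 min RT; delta FRET normalized to ADEP and DMSO controls.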
TDP1 block = qHTS Assay for Inhibitors of Tyrosyl-DNA Phosphodiesterase (TDP1). recombinant TDP1, AlphaScreen DNA substrate cleavage. AID 485290, 2010. Potency, µM (doses to about 130 µM), for the others: at the highest dose activity change, negative = inhibition, hits mostly inhibitors. Tyrosyl-DNA phosphodiesterase 1 (Homo sapiens), Q9NUW8. 350,000 tested, 0.28% active; also: % is scaled to controls: 0 for no effect and ±100 for the full control effect; nearly all actives have a fitted effect of over 40% in size
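Here, a 5' biotin and 3' phosphotyrosine-FITC DNA oligonucleotide reports Tdp1 activity: intact substrate bridges AlphaScreen beads, while cleavage leaves a 3' phosphate and drops signal. All incubations at room temperature.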
DT40 TDP1 no CPT = qHTS for Inhibitors of human tyrosyl-DNA phosphodiesterase 1 (TDP1): qHTS in cells in absence of CPT | DT40 Tdp1-/- hTDP1 cells, no CPT, ATP luminescence, 48 h | 420,000 tested, 15% active | Potency, µM (doses to about 46.2 µM), inactives show top-dose activity change, negative = growth inhibition, usual class: inhibitors; also: % is scaled to controls: 0 for no effect and ±100 for the full control effect; nearly all actives have a fitted effect of over 55% in size
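Growth kinetics read by CellTiter-Glo luminescence after ≥48 hr at 37 °C. Cells: DT40 Tdp1-/- stably carrying human TDP1, 400 per well, compound exposure in the absence of CPT (DMSO vehicle).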
TDP1 cell CPT = qHTS for Inhibitors of human tyrosyl-DNA phosphodiesterase 1 (TDP1): qHTS in cells in presence of CPT | chicken DT40 Tdp1-/-;hTDP1 cells + 20 nM CPT, ATP luminescence, 48 h | 420,000 tested, 12% active | Potency, µM (top dose mostly 46.2 µM), for the others: top-dose activity change, negative = growth inhibition, most hits filed as inhibitors; also: % is scaled to controls: 0 for no effect and ±100 for the full control effect; nearly all actives have a fitted effect of over 55% in size
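Chicken DT40 Tdp1-/- cells stably complemented with human TDP1 were seeded at 400 cells/well in medium containing 20 nM camptothecin, exposed to pin-transferred compounds, and grown at 37 °C for at least 48 hr. Viability was read as ATP luminescence.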
Starred values were filed as active, the others as inactive; [ ] = another dose, or the depositor's remark. Unless noted, calls follow the shape of the dose curve; as a rule, active = well fitted curve in the direction sought with a large enough effect; inconclusive = small, poorly fitted or top-dose-only effect, or another doubt; inactive = no such curve, though single readings can be large; an effect the other way counts as inactive or inconclusive. Potency is read from the fitted curve at half-maximal effect.

Cc1ccccc1C1C(C#N)=C2NC(=O)c3c(sc4c3CCCCC4)N2C2=C1C(=O)CC(C)(C)C2 (stereo not given) was read as TDP1 block 8.0%.
Screening C[C@H](NC(c1cccc2nc(O)c(O)nc12)P(=O)(O)O)c1ccc(Br)cc1 (stereo not given in full) returned TDP1 block 8.2%.
Screening Cc1ccc(N2CCN(c3nc4ccc(C(=O)c5ccccc5)cc4n4cnnc34)CC2)c(C)c1 returned ClpP mod 0.0%, TDP1 block 5.6%, DT40 TDP1 no CPT 18.4µM* and TDP1 cell CPT inconclusive.
For CCC1CN(Cc2c(C)nc3sccn23)Cc2cc(OC)ccc2O1 (stereo not given) the results were DT40 TDP1 no CPT -5.9% and TDP1 cell CPT -2.9%[9.04 µM].
CCOc1ccc(/C=N/NC(=O)c2cc(-c3ccco3)nc3ccccc23)cc1 was read as ClpP mod 4.1%, TDP1 block 3.4%, DT40 TDP1 no CPT 23.1µM* and TDP1 cell CPT inconclusive.
`COc1ccc(C2=Nc3ccccc3N(C(=O)Cc3cc(OC)cc(OC)c3)C2C(=O)NC(C)(C)C)cc1` (stereo not given) gave ClpP mod -15.9%, DT40 TDP1 no CPT -85.3% and TDP1 cell CPT 18.4µM*.
For COCCCNC(=O)c1nn(-c2ccc(C)cc2)nc1CO the results were ClpP mod 14.1µM*, TDP1 block -4.7%, DT40 TDP1 no CPT -10.7% and TDP1 cell CPT 3.1%.
`Cc1nn(-c2ccc(F)cc2)c2sc(C(=O)OCC(=O)N3CCC(C)CC3)cc12` gave ClpP mod 22.4µM*, TDP1 block 1.0%, DT40 TDP1 no CPT inconclusive and TDP1 cell CPT inconclusive.
Screening O=C(Nc1ccc(Br)cn1)c1ccc(Cl)s1 returned TDP1 block 6.0%, DT40 TDP1 no CPT 18.4µM* and TDP1 cell CPT inconclusive.
Screening COc1nc(C#N)nc(N2CCCCC2)n1 returned ClpP mod -1.4%, TDP1 block -0.4%, DT40 TDP1 no CPT 20µM* and TDP1 cell CPT inconclusive.
COc1cc(NC(=O)c2ccco2)c(C(=O)OCC(=O)c2c[nH]c3ccccc23)cc1OC was read as ClpP mod 4.4%, TDP1 block 2.7%, DT40 TDP1 no CPT 8.2µM* and TDP1 cell CPT 14.6µM*.
Screening O=C1CCc2cc(S(=O)(=O)Nc3cccc(C(F)(F)F)c3)ccc2N1 returned TDP1 block 1.4%.
`CC(=O)Nc1ccc(S(=O)(=O)N[C@@H](C)C(=O)OCC(=O)c2ccc(C)cc2)cc1` gave ClpP mod 1.1%, TDP1 block 1.1%, DT40 TDP1 no CPT 4.6% and TDP1 cell CPT -5.0%.
`O=C(OCC(=O)N1CCCC1=O)C1COc2ccccc2O1` (stereo not given) gave ClpP mod 0.0%, TDP1 block 0.0%, DT40 TDP1 no CPT 6.1% and TDP1 cell CPT -6.9%.
Cn1c(CC(=O)Nc2ccccc2)cc2ccccc21 was read as ClpP mod -4.3%, DT40 TDP1 no CPT inconclusive and TDP1 cell CPT 7.31µM*.
Screening N=c1ccn(CC(=O)c2ccc(-c3ccccc3)cc2)cc1 returned TDP1 block 6.0%, DT40 TDP1 no CPT 2.91µM* and TDP1 cell CPT 4.61µM*.
CN(C)CC1CC/C(=C\c2ccc(O)cc2)C1=O (stereo not given) was read as ClpP mod 2.8%, DT40 TDP1 no CPT 1.3µM* and TDP1 cell CPT 0.581µM*.
For O=C(c1ccccc1-c1ncc[nH]1)N1CCc2c([nH]c3ccccc23)C1c1ccccn1 (stereo not given) the results were TDP1 block 8.1%, DT40 TDP1 no CPT inconclusive and TDP1 cell CPT inconclusive.

Screening data as filed in PubChem.
